# Columns and labels:
# Format in all cases: functional
# [1] = target: Solute carrier family 2, facilitated glucose transporter member 1 (Homo sapiens) (UniProt P11166); assay: ST_JUDE_LEISH: Cytotoxicity at 2uM final concentration against transgenic Leishmania Mexicana promastigotes LmGLUT1 that are glucose transport deficient and complemented with the human glucose transporter GLUT1. Activity is measured by DNA content using SYBR green in vitro
# [2] = target: Hexose transporter 1 (Plasmodium falciparum) (UniProt O97467); assay: ST_JUDE_LEISH: Cytotoxicity at 2uM final concentration against transgenic Leishmania Mexicana promastigotes LmPfHT that are glucose transport deficient and complemented with the Plasmodium falciparum hexose transporter. Activity is measured by DNA content using SYBR green in vitro
# [3] = target: Glucose transporter (Leishmania mexicana) (UniProt O61059); assay: ST_JUDE_LEISH: Cytotoxicity at 2uM final concentration against transgenic Leishmania Mexicana promastigotes LmGT2 that are glucose transport deficient and complemented with the L. Mexicana glucose transporter 2. Activity is measured by DNA content using SYBR green in vitro
# Sequence of Solute carrier family 2, facilitated glucose transporter member 1 (Homo sapiens) (P11166 whole entry): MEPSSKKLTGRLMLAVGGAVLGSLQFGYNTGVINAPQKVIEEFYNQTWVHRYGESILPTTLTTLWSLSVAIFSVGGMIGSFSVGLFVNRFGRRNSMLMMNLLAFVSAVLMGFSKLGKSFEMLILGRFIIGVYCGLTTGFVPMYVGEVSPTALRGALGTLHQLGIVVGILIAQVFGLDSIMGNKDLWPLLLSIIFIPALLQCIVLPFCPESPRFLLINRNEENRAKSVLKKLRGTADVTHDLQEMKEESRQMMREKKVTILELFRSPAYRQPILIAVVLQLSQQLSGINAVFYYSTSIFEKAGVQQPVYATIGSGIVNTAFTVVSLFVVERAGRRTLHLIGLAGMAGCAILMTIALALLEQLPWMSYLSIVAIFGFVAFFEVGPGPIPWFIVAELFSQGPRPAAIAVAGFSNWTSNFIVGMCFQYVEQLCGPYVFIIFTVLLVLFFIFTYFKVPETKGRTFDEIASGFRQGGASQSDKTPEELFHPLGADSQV
smiles,measurement,setting,value
c1ccc2c(NCCCCCCCNc3ccnc4ccccc34)ccnc2c1,inhibition,[1],13.5%
same,inhibition,[2],13.3%
same,inhibition,[3],12.9%
CCOc1ccc(N2C(N)=NC(N)=NC2(C)C)cc1,inhibition,[1],4.38%
same,inhibition,[2],3.86%
same,inhibition,[3],4.06%
Cc1[nH]c(C)c(-c2ccc(-c3ccc(C(F)F)cc3)nc2)c(=O)c1Cl,inhibition,[1],2.19%
same,inhibition,[2],3.08%
same,inhibition,[3],2.57%
NCC1CCCN1Cc1ccc(-c2cccc(-c3nc4cc(C(F)(F)F)ccc4[nH]3)c2)cc1 (stereo not given),inhibition,[1],1.03%
same,inhibition,[2],1.99%
same,inhibition,[3],3.17%
CCCCN(C)CC#Cc1ccc(-c2ccc3[nH]c(C)c(Br)c(=O)c3c2)cn1,inhibition,[1],6.4%
same,inhibition,[2],7.74%
same,inhibition,[3],8.6%
Cc1noc(C)c1-c1ccc2c(Nc3ccc(Cl)cc3)c(C(N)=O)cnc2c1,inhibition,[1],24.3%
same,inhibition,[2],29.3%
same,inhibition,[3],12.9%
Cn1nccc1C(=O)NCCNCc1cccc(-c2ccc(-c3nc4cc(C(F)(F)F)ccc4[nH]3)cc2)c1,inhibition,[1],-3.3%
same,inhibition,[2],-1.43%
same,inhibition,[3],-2.04%
Cc1cccc(Nc2nccc(Nc3cccc(C(=O)NCCN4CCOCC4)c3)n2)c1,inhibition,[1],2.19%
same,inhibition,[2],1.2%
same,inhibition,[3],1.44%
Cc1ccc(S(=O)(=O)NC2CCN(CCNC(=O)Nc3cc(C)nc4ccccc34)C2)cc1 (stereo not given),inhibition,[1],4.78%
same,inhibition,[2],4.12%
same,inhibition,[3],0.31%
COc1ccc(C(=O)N[C@@H](CC(C)C)C(=O)NC2CC[C@@H](C)N(C(=O)Nc3ccc(Cl)cc3)CC2=O)cc1OCCN1CCOCC1 (stereo not given in full),inhibition,[1],2.44%
same,inhibition,[2],3.66%
same,inhibition,[3],5.16%
NC1CCN(Cc2cccc(-c3ccc(-c4nc5ccccc5[nH]4)cc3)c2)C1 (stereo not given),inhibition,[1],-1.1%
same,inhibition,[2],2.18%
same,inhibition,[3],1.99%
O=C(Nc1cccc(C(F)(F)F)c1)NC1CCN(c2ccnc3ccccc23)CC1,inhibition,[1],5.82%
same,inhibition,[2],5.09%
same,inhibition,[3],2.7%
FC(F)(F)c1cnc(Sc2nnc(-c3ccco3)o2)c(Cl)c1,inhibition,[1],17.1%
same,inhibition,[2],12.9%
same,inhibition,[3],11.8%
CCCCN(CCCC)CCOc1cc2c(cc1OC)CCN2C(=O)/C=C/c1ccccc1Cl,inhibition,[1],1.13%
same,inhibition,[2],1.58%
same,inhibition,[3],-0.32%
COc1cc(CNC[C@@H](O)[C@H](Cc2ccccc2)NC(=O)c2cc(C3CCCC3)cc(N3CCCS3(=O)=O)c2)cc(OC)c1,inhibition,[1],4.36%
same,inhibition,[2],3.83%
same,inhibition,[3],4.45%
CC1Cc2ccccc2N1S(=O)(=O)c1cc(OCC(F)(F)F)ccc1OCC(F)(F)F (stereo not given),inhibition,[1],4.69%
same,inhibition,[2],3.54%
same,inhibition,[3],3.67%
CCNc1cc(CCCC(=O)OCC)nc(Nc2ccc(C)cc2)n1,inhibition,[1],10.3%
same,inhibition,[2],13%
same,inhibition,[3],10.3%
Cc1noc(C)c1-c1cccc(CNCc2ccc(-c3cccc(-c4nc5cc(F)ccc5[nH]4)c3)cc2)c1,inhibition,[1],11.3%
same,inhibition,[2],10.1%
same,inhibition,[3],10.8%
Cc1cc(C(F)(F)F)n2nc(C3CCN(Cc4cc(C)c(O)c(C)c4)C3)cc2n1 (stereo not given),inhibition,[1],4.53%
same,inhibition,[2],3.54%
same,inhibition,[3],-0.59%
Clc1ccccc1/C=C/c1cncnc1Nc1ccc2[nH]c(Cc3ccccc3)nc2c1,inhibition,[1],7.21%
same,inhibition,[2],2.53%
same,inhibition,[3],1.23%
Cc1ccc(C2CCN(CCCCNC(=O)c3ccc(NC(=O)c4ccc(Cl)cc4)cc3)CC2)c(C)c1,inhibition,[1],-0.93%
same,inhibition,[2],-0.75%
same,inhibition,[3],-0.85%
COc1c(C2=CCN(CCCCNC(=O)c3ccc(-c4ccc(C#N)cc4)cc3)CC2)ccc2c1CCCC2,inhibition,[1],0.4%
same,inhibition,[2],-0.52%
same,inhibition,[3],0.06%
COc1ccc2nccc([C@@H](O)CN3CCC(NC(=O)C(c4cc5ccccc5o4)N4CCC(Cc5ccccc5)CC4)CC3)c2c1 (stereo not given in full),inhibition,[1],5.02%
same,inhibition,[2],3.03%
same,inhibition,[3],2.23%
c1cc(CNCCN2CCNCC2)cc(-c2ccc(-c3nc4ccccc4[nH]3)cc2)c1,inhibition,[1],18.3%
same,inhibition,[2],16.8%
same,inhibition,[3],13.2%
Cc1c(C)n(C2CCCCC2)c2ncnc(OC3CCN(CC(=O)N4CCCC4)CC3)c12,inhibition,[1],1.06%
same,inhibition,[2],3.02%
same,inhibition,[3],1.38%
CN1CCCC1CCNC(=O)[C@H](CC1CCCCC1)NC(=O)c1ccc(O)c(-c2ccc(Cl)c(Cl)c2)c1 (stereo not given in full),inhibition,[1],8.26%
same,inhibition,[2],10.3%
same,inhibition,[3],6.63%
CC(=NNC(S)=NCCc1ccccn1)c1ccccn1,inhibition,[1],7.78%
same,inhibition,[2],4.39%
same,inhibition,[3],6.19%
O=[N+]([O-])c1cccc(CNC2CCN(Cc3ccc(C(F)(F)F)cc3)CC2)c1,inhibition,[1],2.18%
same,inhibition,[2],2.08%
same,inhibition,[3],3.71%
c1cc(CNc2ncc(-c3ccsc3)c(-c3nccs3)n2)ccn1,inhibition,[1],7.08%
same,inhibition,[2],9.37%
same,inhibition,[3],6.45%
c1cncc(CCNCc2cccc(-c3ccc(-c4nc5ccccc5[nH]4)s3)c2)c1,inhibition,[1],7.99%
same,inhibition,[2],7.19%
same,inhibition,[3],4.65%
O=[N+]([O-])c1cccc(CNCC2CCN(Cc3ccc(O)cc3)CC2)c1,inhibition,[1],21.4%
same,inhibition,[2],5.62%
same,inhibition,[3],2.59%
Cc1cc(-c2ccc3c(c2)CCN(CCC2CCC(NC(=O)/C=C/c4ccccc4F)CC2)CC3)on1 (stereo not given),inhibition,[1],11%
same,inhibition,[2],6.81%
same,inhibition,[3],12.2%
CCCCCCOc1ccc(C(=O)N[C@H]2CCN(CCCCCNC(=O)/C=C/c3ccc(Cl)c(Cl)c3)C2)cc1,inhibition,[1],0.31%
same,inhibition,[2],-0.9%
same,inhibition,[3],1.12%
O=C(Nc1ccc(Cl)cc1)c1ccc(CN2CCCN(CC3CCCCC3)CC2)cc1,inhibition,[1],4.77%
same,inhibition,[2],7.11%
same,inhibition,[3],5.54%
CC(CON1C(N)=NC(N)=NC1(C)C)c1ccc(Cl)cc1Cl (stereo not given),inhibition,[1],23.2%
same,inhibition,[2],37.1%
same,inhibition,[3],24.2%

# Source: ChEMBL document CHEMBL3433997, “St. Jude Leishmania screening dataset” (2016)
